Where “and” joins values, the source holds several entries; their conditions need not be identical. Identical values can stand only once. Hit rate of the full screen: of about 5,500 compounds, about 2,000 (36%) were called active. Inconclusive results (about 18%) are left out. No stated cut-off is given here; in the data, active means normalized growth mostly below about 0.91 (no sharp cut-off); inconclusive means no clear call, values can overlap the other calls; inactive means mostly above about 0.92. Some of the results follow.
Experiment: chemical genetic growth profiling, strain panel (AID 1159580);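 further: tested at 20 µM; growth read once vehicle control cultures reached saturation at 30 °C; 1 = growth at the plate median or of vehicle wells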
Conditions: S. cerevisiae deletion strains, growth OD

Measured: normalized growth

C=CC(C1=CC(=O)C(OC)=CC1=O)c1ccccc1 (configuration not stated)
0.852 (inactive) and 0.869 (active): locus YJL095W, strain BCK1, stronger effect = lower value
inactive: locus YAL021C, strain ccr4, stronger effect = lower value 1.04 | locus YBR021W, strain FUR4, stronger effect = lower value 0.922 | locus YBR171W, strain sec66, stronger effect = lower value 0.992 | locus YBR229C, strain ROT2, stronger effect = lower value 0.969 | locus YBR231C, strain swc5, stronger effect = lower value 0.947 | locus YCL029C, strain bik1, stronger effect = lower value 0.948 | locus YCL069W, strain vba3, stronger effect = lower value 0.954 | locus YCR088W, strain abp1, stronger effect = lower value 0.969 | locus YDL005C, strain med2, stronger effect = lower value 1 | locus YDL040C, strain nat1, stronger effect = lower value 1 | locus YDL074C, strain BRE1, stronger effect = lower value 0.781 | locus YDL101C, strain DUN1, stronger effect = lower value 0.94 | locus YDL134C, strain PPH21, stronger effect = lower value 0.944 | locus YDL185W, strain tfp1, stronger effect = lower value 0.948 | locus YDR001C, strain nth1, stronger effect = lower value 0.983 | locus YDR069C, strain doa4, stronger effect = lower value 0.982 | locus YDR150W, strain NUM1, stronger effect = lower value 0.972 | locus YDR334W, strain swr1, stronger effect = lower value 0.999 | locus YDR335W, strain msn5, stronger effect = lower value 0.968 | locus YEL037C, strain rad23, stronger effect = lower value 0.993 | locus YEL061C, strain CIN8 (second series), stronger effect = lower value 0.966 | locus YEL061C, strain CIN8, stronger effect = lower value 0.932 | locus YER016W, strain bim1, stronger effect = lower value 0.985 | locus YER110C, stronger effect = lower value 0.936 | locus YER111C, strain swi4, stronger effect = lower value 0.977 | locus YER155C, strain BEM2, stronger effect = lower value 0.956 | locus YFR010W, strain ubp6, stronger effect = lower value 0.979 | locus YGL078C, strain dbp3, stronger effect = lower value 0.998 | locus YGL167C, strain pmr1, stronger effect = lower value 0.973 | locus YGL227W, strain vid30, stronger effect = lower value 0.963 | locus YGL248W, strain PDE1, stronger effect = lower value 0.947 | locus YGL253W, strain hxk2, stronger effect = lower value 0.92 | locus YGR252W, strain gcn5, stronger effect = lower value 0.854 | locus YHR013C, strain ard1, stronger effect = lower value 0.876 | locus YHR094C, strain hxt1, stronger effect = lower value 0.956 | locus YIL073C, strain SPO22, stronger effect = lower value 0.723 | locus YIL125W, strain kgd1, stronger effect = lower value 0.963 | locus YIR030C, strain dcg1, stronger effect = lower value 0.929 | locus YJL092W, strain hpr5, stronger effect = lower value 0.95 | locus YJL115W, strain asf1, stronger effect = lower value 1 | locus YJL129C, strain trk1, stronger effect = lower value 0.947 | locus YJL134W, strain LCB3, stronger effect = lower value 0.96 | locus YJL154C, strain vps35, stronger effect = lower value 0.999 | locus YJL168C, strain set2, stronger effect = lower value 0.953 | locus YJL187C, strain SWE1 (second series), stronger effect = lower value 0.944 | locus YJR066W, strain TOR1, stronger effect = lower value 0.858
active: locus YAL013W, strain DEP1, stronger effect = lower value 0.908 | locus YAL026C, strain drs2, stronger effect = lower value 0.853 | locus YAL030W, strain snc1, stronger effect = lower value 0.92 | locus YBL061C, strain skt5, stronger effect = lower value 0.847 | locus YBR009C, strain hhf1, stronger effect = lower value 0.728 | locus YBR023C, strain chs3, stronger effect = lower value 0.85 | locus YBR279W, strain paf1, stronger effect = lower value 0.858 | locus YCL011C, strain gbp2, stronger effect = lower value 0.843 | locus YCL016C, strain dcc1, stronger effect = lower value 0.845 | locus YCL061C, strain MRC1, stronger effect = lower value 0.911 | locus YDL035C, strain GPR1, stronger effect = lower value 0.825 | locus YDL192W, strain arf1, stronger effect = lower value 0.843 | locus YDR101C, strain arx1, stronger effect = lower value 0.854 | locus YDR137W, strain rgp1, stronger effect = lower value 0.616 | locus YDR159W, strain sac3, stronger effect = lower value 0.85 | locus YDR162C, strain NBP2, stronger effect = lower value 0.607 | locus YDR195W, strain ref2 1.32 [resistant] | locus YDR297W, strain sur2, stronger effect = lower value 0.913 | locus YDR318W, strain mcm21, stronger effect = lower value 0.83 | locus YDR388W, stronger effect = lower value 0.907 | locus YDR392W, strain spt3, stronger effect = lower value 0.233 | locus YDR502C, strain sam2, stronger effect = lower value 0.902 | locus YEL003W, strain gim4, stronger effect = lower value 0.823 | locus YER015W, strain faa2, stronger effect = lower value 0.815 | locus YER155C, strain BEM2 (second series), stronger effect = lower value 0.43 | locus YER167W, strain BCK2, stronger effect = lower value 0.747 | locus YGL086W, strain mad1, stronger effect = lower value 0.853 | locus YGL173C, strain kem1, stronger effect = lower value 0.855 | locus YGL240W, strain doc1, stronger effect = lower value 0.708 | locus YGR078C, strain PAC10, stronger effect = lower value 0.734 | locus YGR135W, strain pre9, stronger effect = lower value 0.864 | locus YGR229C, strain SMI1, stronger effect = lower value 0.692 | locus YHR027C, strain rpn1, stronger effect = lower value 0.92 | locus YHR030C, strain SLT2, stronger effect = lower value 0.895 and 0.797 | locus YHR079C, strain IRE1 (second series), stronger effect = lower value 0.908 | locus YHR079C, strain IRE1, stronger effect = lower value 0.824 | locus YHR129C, strain ARP1, stronger effect = lower value 0.88 | locus YHR142W, strain chs7, stronger effect = lower value 0.729 | locus YHR200W, strain rpn10, stronger effect = lower value 0.92 | locus YIL066C, strain RNR3, stronger effect = lower value 0.824 | locus YJL095W, strain BCK1 (second series), stronger effect = lower value 0.873 | locus YJL164C, strain tpk1, stronger effect = lower value 0.77 | locus YJL166W, strain qcr8, stronger effect = lower value 0.686 | locus YJL187C, strain SWE1, stronger effect = lower value 0.855 | locus YJR043C, strain POL32, stronger effect = lower value 0.768
